This note sets out measurements from PubChem BioAssay (Tox21).

Molecules are shown by their SMILES. Results filed as inconclusive are left out. Values without a mark were called inactive. Calls of active or inactive are those of the source. Calls come from the whole dose curve.
% is set by controls: 0 for no effect and ±100 for the full control effect; potency is the fitted concentration of half-maximal effect.

The experiment is described as follows: qHTS assay to identify small molecule antagonists of the estrogen receptor alpha (ER-alpha) signaling pathway using the BG1 cell line (AID 743080).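 Note: BG1 cells stimulated with 17beta-estradiol alongside compound; nearly all actives have a fitted effect of over 25% in size.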 The note with it: BG1Luc4E2 ERE-luciferase antagonist mode, luminescence; series mostly up to 70.3 µM; activity change, negative = inhibition: at the top concentration. An excerpt:
National Center for Advancing Translational Sciences [NCATS]
NIH Chemical Genomics Center [NCGC]
U.S. Environmental Protection Agency [EPA]
National Institutes of Environmental Health Sciences [NIEHS]
National Toxicology Program [NTP]
U.S. Food and Drug Administration [FDA]
Estrogen receptor (ER), a nuclear hormone receptor, plays an important role in development, metabolic homeostasis and reproduction. Endocrine disrupting chemicals (EDCs) and their interactions with steroid hormone receptors like ER causes disruption of normal endocrine function. Therefore, it is important to understand the effect of environmental chemicals on the ER signaling pathway. To identify ER antagonists, BG1-Luc-4E2 cell line (provided by Dr. Michael Denison from University of California) has been used to screen the Tox21 10K compound library. BG1Luc4E2 cell line endogenously expresses full-length ER-alpha and is stably transfected with a plasmid containing four estrogen responsive elements (ERE) upstream of a luciferase reporter gene.
Tox21 Assay Protocol Summary:
BG1-Luc-4E2 cells were cultured in phenol red free assay medium containing 10% charcoal stripped FBS for 5 days before the assay was performed. The cells were dispensed at 4,000 cells/4 uL of assay medium per well into white wall/solid-bottom 1536-well plates using a Multidrop Combi (ThermoFisher Scientific, Waltham, MA) dispenser. The assay plates were incubated at a 37C and 5% CO2 for 24 h, and then 23 nL of compounds dissolved in DMSO, positive controls or DMSO only was transferred to the assay plate using a Pintool station (Kalypsys, San Diego, CA), followed by addition of 1 uL of 17beta-estradiol in assay medium using a Flying Reagent Dispenser (Aurora Discovery, San Diego, CA). After the plates were incubated at 37 C and 5% CO2 for 21.5 h, 1 uL of CellTiter-Fluor reagent (Promega, Madison, WI) of measuring cytotoxicity was added using Flying Reagent Dispenser (FRD) to each well. The assay plates were incubated at 37 C and 5% CO2 for additional 30 min and the fluorescence intensity was quantified by a ViewLux plate reader (PerkinElmer, Shelton, CT). For measuring luciferase reporter gene activity, 4 uL of ONE-Glo reagent (Promega) was added to each plate using an FRD and luminescence was quantified by a ViewLux plate reader after 30 min incubation at room temperature.
A general note: qHTS replaces the single test concentration by a dilution series.
As to `CSc1ccc2c(c1)C(N1CCN(C)CC1)Cc1ccccc1S2` (stereo not given), the “activity change, negative = inhibition” value is -7.13%.

For the molecule `O=C1c2c(O)ccc(Nc3ccc(CCO)cc3)c2C(=O)c2c([N+](=O)[O-])ccc(O)c21`, the “activity change, negative = inhibition” value is 5.29%.

Regarding `CN(C)c1ccc(SC#N)cc1`, the “activity change, negative = inhibition” value is 8.82%.

Take `O=C1CCCCCN1SSN1CCCCCC1=O`: the “activity change, negative = inhibition” value was 0.712%.

For the molecule `CCOC(=O)c1nc(C(Cl)(Cl)Cl)n(-c2ccc(Cl)cc2Cl)n1`, the “activity change, negative = inhibition” value was 0.427%.

Consider `CCCCCCCCCCCCCCCS(=O)(=O)Oc1ccccc1`, for which the “activity change, negative = inhibition” value was -17.6%.

With `CN1CCN(CCC(=O)N2c3ccccc3Sc3ccc(C(F)(F)F)cc32)CC1`, the “activity change, negative = inhibition” value was -5.93%.

Turning to `CCCCCCCCOc1ccccc1C(=O)Nc1ccc(C(=O)OCC[N+](C)(CC)CC)cc1`, the “activity change, negative = inhibition” value was 0.828%.

For `CCCN(CCC)C(=O)C(CCC(=O)OCCCN1CCN(CCOC(=O)Cc2c(C)n(C(=O)c3ccc(Cl)cc3)c3ccc(OC)cc23)CC1)NC(=O)c1ccccc1` (stereo not given), the “activity change, negative = inhibition” value was -0.843%.

In the case of `CCC(N)(CO)CO`, the “activity change, negative = inhibition” value is -1.88% [at 95 µM].

With `CCCC/C=C/CCCCO`, the “activity change, negative = inhibition” value is 9.13%.

On to `NNc1nc(-c2ccc(N)cc2)cs1`, for which the “activity change, negative = inhibition” value is 4.38%.

As for `CCCC(=O)OC[C@@H](OC(=O)CCC)[C@@H](OC(=O)CCC)[C@H](Cn1c2nc(=O)[nH]c(=O)c-2nc2cc(C)c(C)cc21)OC(=O)CCC`, the Potency was 29.8 µM (active).

Turning to `CCC1=C[C@@H]2CN(C1)Cc1c([nH]c3ccccc13)[C@@](C(=O)OC)(c1cc3c(cc1OC)N(C)[C@H]1[C@@](O)(C(=O)OC)[C@H](OC(C)=O)[C@]4(CC)C=CCN5CC[C@]31[C@@H]54)C2`, the “activity change, negative = inhibition” value is -28.8%.

For `CC[C@H](c1ccc(O)cc1)[C@@H](CC)c1ccc(O)cc1`, the Potency is 68.6 µM (active).

Take `Cc1cccc(CN2CCN(C(c3ccccc3)c3ccc(Cl)cc3)CC2)c1` (stereo not given): the “activity change, negative = inhibition” value is -0.845% [at 32.5 µM].

Consider `O=C(O)c1ccc(Cl)c(Cl)c1`, for which the “activity change, negative = inhibition” value is -1.56%.

As for `CC(C)=CCOc1ccc(/C=C/C(=O)c2ccc(OCC=C(C)C)cc2OCC(=O)O)cc1`, the “activity change, negative = inhibition” value was 1.42%.

In the case of `NNC(=O)c1cccc(C(=O)NN)c1`, the “activity change, negative = inhibition” value is 0.303%.

For the molecule `O=CC=C(c1ccccc1)c1ccccc1`, the Potency was 69.1 µM (active).

On to `O=c1[nH]cnc2nc[nH]c12`, for which the “activity change, negative = inhibition” value was 6.88%.

`Cc1ccc(-n2nc(C(C)(C)C)cc2NC(=O)Nc2ccc(OCCN3CCOCC3)c3ccccc23)cc1`: the “activity change, negative = inhibition” value is 3.97%.

As to `Cc1cc(C2CCCCC2)n(O)c(=O)c1`, the Potency was 9.02 µM (active).

Consider `Cn1cc(C(=O)[C@@H]2CCc3nc[nH]c3C2)c2ccccc21`, for which the “activity change, negative = inhibition” value was 1.58%.

Take `Cc1cccc2c1cc1ccc3cccc4ccc2c1c34`: the “activity change, negative = inhibition” value is 1.12% [at 95 µM].

As to `O=C(Oc1cccc2cccnc12)c1ccccc1`, the “activity change, negative = inhibition” value is 15.4%.

On to `CC(C)(C)C(=O)OCOC(=O)C1N2C(=O)CC2S(=O)(=O)C1(C)C` (stereo not given), for which the “activity change, negative = inhibition” value is 1.13%.

Take `NC(=O)NS(=O)(=O)c1ccc(N)cc1`: the “activity change, negative = inhibition” value is 0.173%.

For the molecule `CN(C)c1ccc(C2(c3ccc(N(C)C)cc3)OC(=O)c3cc(N(C)C)ccc32)cc1`, the “activity change, negative = inhibition” value was -2.39%.

As to `Fc1ccc([C@@H]2CCNC[C@H]2COc2ccc3c(c2)OCO3)cc1`, the “activity change, negative = inhibition” value was 11.6%.

`CCC(C)(C)C1CCCCC1OC(C)=O` (stereo not given): the “activity change, negative = inhibition” value is 4.76%.

In the case of `NC(=O)N1C(=O)C(C(=O)c2cc(Cl)cs2)c2cc(F)c(Cl)cc21` (stereo not given), the “activity change, negative = inhibition” value is -35.8%.

In the case of `O=C(c1ccc(O)cc1O)c1ccc(O)cc1O`, the Potency result is “inactive”.

As for `CC1(C)CCC(C)(C)c2cc(C(=O)Nc3ccc(C(=O)O)cc3)ccc21`, the Potency was 0.0043 µM (active).

Regarding `CCOC(=O)/C=C(C)/C=C/C=C(C)/C=C/c1c(C)cc(OC)c(C)c1C`, the Potency is 4.22 µM (active).

Take `O=C(N/N=C/c1ccccc1O)c1ccncc1`: the Potency is 18.8 µM (active).

As for `COc1ccc(-c2ccc3cc(C(=O)O)ccc3c2)cc1C12CC3CC(CC(C3)C1)C2`, the Potency was 0.376 µM (active).

Consider `Clc1ccc2nsnc2c1NC1=NCCN1`, for which the “activity change, negative = inhibition” value was 12.5%.

With `CCN1/C(=C/C=C/c2sc3ccccc3[n+]2CC)Sc2ccccc21`, the Potency is 2.98 µM (active).

On to `O=C(O)c1cc(O)c2c(c1)C(=O)c1cccc(O)c1C2=O`, for which the “activity change, negative = inhibition” value was -12.2% [at 95 µM].
